In the supplement of paper PMC10681739:

Columns and labels:
ETS1 [1] = target: T1, ETS1 (UniProt P14921); test: ETS1 binding intensity (PBM fluorescence), ETS1 alone (arbitrary fluorescence units); higher = stronger binding; details: ETS1 concentration 1 nM; RUNX1 concentration 0 nM
T1 sequence: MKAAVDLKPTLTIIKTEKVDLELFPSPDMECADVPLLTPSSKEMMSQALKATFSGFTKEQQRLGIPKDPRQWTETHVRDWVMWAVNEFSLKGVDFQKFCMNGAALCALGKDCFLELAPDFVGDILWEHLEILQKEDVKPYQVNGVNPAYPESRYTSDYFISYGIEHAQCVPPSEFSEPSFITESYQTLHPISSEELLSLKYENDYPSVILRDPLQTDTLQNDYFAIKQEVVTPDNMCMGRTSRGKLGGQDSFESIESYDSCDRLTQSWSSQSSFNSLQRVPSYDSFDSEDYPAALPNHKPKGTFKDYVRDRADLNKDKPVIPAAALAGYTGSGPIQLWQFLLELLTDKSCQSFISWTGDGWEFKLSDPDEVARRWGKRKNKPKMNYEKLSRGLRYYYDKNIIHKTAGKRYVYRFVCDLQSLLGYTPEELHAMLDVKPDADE

RUNX1 [2] = target: RUNX1 (UniProt Q01196); test: RUNX1 binding intensity (PBM fluorescence), RUNX1 alone (arbitrary fluorescence units); higher = stronger binding; details: RUNX1 concentration 2 nM; ETS1 concentration 0 nM
Chain of RUNX1 (Q01196 whole entry): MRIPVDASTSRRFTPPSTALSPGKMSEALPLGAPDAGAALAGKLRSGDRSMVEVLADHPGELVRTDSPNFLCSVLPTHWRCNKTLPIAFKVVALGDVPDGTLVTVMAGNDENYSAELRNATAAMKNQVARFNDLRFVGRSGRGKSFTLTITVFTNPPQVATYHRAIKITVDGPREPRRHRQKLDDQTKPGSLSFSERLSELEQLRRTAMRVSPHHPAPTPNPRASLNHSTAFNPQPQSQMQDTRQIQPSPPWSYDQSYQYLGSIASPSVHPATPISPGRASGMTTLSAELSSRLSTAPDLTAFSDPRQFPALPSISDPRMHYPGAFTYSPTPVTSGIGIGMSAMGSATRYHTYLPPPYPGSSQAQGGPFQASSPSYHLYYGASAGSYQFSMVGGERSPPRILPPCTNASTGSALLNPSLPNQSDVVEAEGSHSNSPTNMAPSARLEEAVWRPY
Protocol: (§1)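 Cooperative gcPBM on 36-bp genomic probes with neighbouring ETS1 and RUNX1 sites. Recombinant human RUNX1 (2 nM) was incubated alone or with ETS1 (25 nM) and detected with anti-RUNX1 antibody plus Alexa488 secondary. Values are medians over 4 replicate spots; the RUNX1+ETS1 data were normalised to the RUNX1-only data. The probes sit in constant array flanks that are not printed.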

ETS1 [3] = target: T1, ETS1; test: ETS1 binding intensity (PBM fluorescence) in presence of RUNX1, normalised to ETS1-only experiment (arbitrary fluorescence units); higher = stronger binding; details: ETS1 concentration 1 nM; RUNX1 concentration 25 nM
RUNX1 [4] = target: RUNX1 (UniProt Q01196); test: RUNX1 binding intensity (PBM fluorescence) in presence of ETS1, normalised to RUNX1-only experiment (arbitrary fluorescence units); higher = stronger binding; details: RUNX1 concentration 2 nM; ETS1 concentration 25 nM
Protocol: as §1
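Throughout, for RUNX1 binding intensity (PBM fluorescence) in presence of ETS1, normalised to RUNX1-only experiment: Full-length recombinant human ETS1 or RUNX1 bound to double-stranded 36-bp genomic probes on microarrays, detected by protein-specific primary antibody and Alexa488 secondary, spot fluorescence as median of four replicate spots.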
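Throughout, for RUNX1 binding intensity (PBM fluorescence), RUNX1 alone: Full-length recombinant human RUNX1 bound to double-stranded 36-bp genomic probes on a high-density microarray, scored as Alexa488 fluorescence per spot via anti-RUNX1 antibody, median of four replicate spots.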

Sequence | ETS1 binding intensity (ETS1 [1]) | RUNX1 binding intensity (RUNX1 [2]) | ETS1 binding intensity (ETS1 [3]) | RUNX1 binding intensity (RUNX1 [4])
TGAGTCACAGAGACAGGATGTGGTGCAGGGGGTATT | 7580 | 718 | 13500 | 1030
TACGGGAACTTCCTTTTCTTGTGGTGTGGCCGGGTC | 571 | 873 | 853 | 2050
CCGCCGCGCGCCGGATGCTAAGACCGCGATTTCCCC | 4180 | 781 | 7590 | 1110
CCTCTGTTCTTCACAGGAAGCCACAGGCCTCCCCTG | 2840 | 958 | 3160 | 1050
GCGGAGGGAAGCGGAAATACTTGCGGTGGGGGCGAC | 3700 | 898 | 19400 | 2210
GTTTCCACTTCCTGCTGTGCAGCAGTACCACCAAGA | 1000 |  | 1030 | 2800
CTGCGTTTCCTCTGAGTTTTGCATGTTGAGGTTGGA | 462 | 877 | 382 | 1280
CCAGTACCCCACTTCCTGACCAAACCACAAAGGTCA | 635 |  | 2450 | 8080
CCAACTTTTGAGGGATGTGGTTACGTTTTCTAGATC | 366 | 1410 | 1440 | 1620
ACCATCCTGTAGTCTGTTAAGTGAGCAACCGCATTA | 447 |  | 948 | 1900
GATACCCAGCCAGCGGAAGTGCGGTTAACTGCCCGA | 4460 | 4990 | 18400 | 11100
AGCAACAGGAAAGAACAGCCTGACCACAGCAGCCAC | 393 | 948 | 727 | 1050
AGATTAGATGCAGGATGTGGTATACAAAGGCACGTT | 2530 | 823 | 7140 | 1820
CCTGGGCAAGGCCGGATGCCTGTGGCTTCCAGGCTG | 2880 |  | 3350 | 1060
